# An excerpt weighted towards active compounds, which were near 11% of everything screened.
# AMA1 RON2 block – disrupts binding of P. falciparum AMA1 to RON2. AlphaScreen AMA1-biotinylated RON2 peptide binding. Potency, µM (top dose mostly 58.2 µM), for the others: at the highest dose activity change, negative = inhibition, actives largely listed as inhibitors. actives 0.2% (n = 360,000);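 note: 0% = vehicle wells and -100% = peptide control; nearly all actives have a fitted effect of over 45% in size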
#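 AMA1 (3D7) with his tag at 25 nM final met compounds first, then biotinylated RON2 peptide at 25 nM; detection used donor plus acceptor beads, 10 µg/mL apiece, read by AlphaScreen after 30 min at room temperature.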
# AmpC no deterg – inhibitors of E. coli AmpC beta-lactamase without detergent | AmpC nitrocefin hydrolysis, absorbance 480 nm, 0.0001% Triton | P00811 | actives 0.52% (n = 330,000) | AID 485341 | Potency, µM (series often up to 57.1 µM), without a hit: at the highest dose activity change, negative = inhibition, hits mostly inhibitors;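 note: plate controls were no compound for no effect and no enzyme for full effect; nearly all actives have a fitted effect of over 20% in size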
# Target sequence (P00811 whole entry, looked up): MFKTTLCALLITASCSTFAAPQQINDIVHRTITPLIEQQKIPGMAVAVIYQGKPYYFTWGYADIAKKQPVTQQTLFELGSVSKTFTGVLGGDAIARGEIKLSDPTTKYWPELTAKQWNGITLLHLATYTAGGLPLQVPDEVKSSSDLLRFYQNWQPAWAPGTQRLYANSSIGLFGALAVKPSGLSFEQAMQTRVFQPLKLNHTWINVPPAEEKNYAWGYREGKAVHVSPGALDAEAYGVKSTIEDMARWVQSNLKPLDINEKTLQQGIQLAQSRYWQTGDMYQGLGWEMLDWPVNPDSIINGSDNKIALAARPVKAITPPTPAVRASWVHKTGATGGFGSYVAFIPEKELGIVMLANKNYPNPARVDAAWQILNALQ
#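 AmpC (5.3 nM in the dispensed reagent) in 20 mM phosphate pH 7.0 with 0.01% (detergent screen) or 0.0001% Triton X-100 was preincubated with compounds for 15 min at room temperature. Nitrocefin was then added from an 800 uM solution, and hydrolysis was followed at 480 nm.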
# HCV inhibitor – inhibitors of hepatitis C virus infection; Potency, µM (doses to about 41.8 µM), inactives show at the top dose activity change, negative = inhibition, most hits filed as inhibitors; Huh7.5.1 HCVcc-Cre infection, luciferase reporter, 44 h; AID 651820; actives 3.4% (n = 340,000)
#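 Antiviral activity was scored by luciferase reporter output from cells infected with HCVcc-Cre (~0.5 moi) in presence of compound, 44 h infection period, cells seeded 1,000/well 4 h prior.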
# Pf growth 96h – P. falciparum growth inhibition at 96 hours; P. falciparum luciferase reporter growth, 96 h; Potency, µM (highest dose often 28.7 µM), inactives show at the top dose activity change, negative = inhibition, most hits filed as inhibitors; actives 6.9% (n = 320,000)
#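 Plates of compound plus infected erythrocytes (2% hematocrit, 0.05% parasitemia final) incubate 96 hours, 37 C, 5% CO2. Detection reagent added; reduced luminescence from the parasites' luciferase reporter flags inhibition.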
# AmpC inh detg – inhibitors of E. coli AmpC beta-lactamase with detergent; AID 485294; Potency, µM (doses to about 114 µM), for the others: at the highest dose activity change, negative = inhibition, actives largely listed as inhibitors; actives 0.041% (n = 370,000); P00811; AmpC hydrolysis of nitrocefin, absorbance 480 nm, 0.01% Triton;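 note: 0% = no-compound wells and -100% = no-enzyme wells; nearly all actives have a fitted effect of over 25% in size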
#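 AmpC (5.3 nM in the dispensed reagent) in 20 mM phosphate pH 7.0 with 0.01% (detergent screen) or 0.0001% Triton X-100 was preincubated with compounds for 15 min at room temperature. Nitrocefin was then added from an 800 uM solution, and hydrolysis was followed at 480 nm.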
# Pf growth 48h – inhibits P. falciparum growth in the first generation, 48 h | P. falciparum luciferase growth in erythrocytes, 48 h | Potency, µM (highest dose often 28.7 µM), for the others: top-dose activity change, negative = inhibition, most hits filed as inhibitors | actives 5.9% (n = 310,000) | AID 504832
#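 Luminescence readout; reporter = integrated firefly luciferase in P. falciparum. RBC culture at 2% hematocrit, 0.1% parasitemia final, 37 C/5% CO2; decreased signal taken as growth inhibition.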
# Active calls of the source: *; ? = inconclusive; . = no result shown; [ ] = dose if it differs, or a comment. Calls come from the whole dose curve; as a rule, active = well fitted curve in the direction sought with a large enough effect; inconclusive = small, poorly fitted or top-dose-only effect, or another doubt; inactive = no such curve, though single readings can be large; an effect the other way counts as inactive or inconclusive. Unless noted, % is set by controls: 0 for no effect and ±100 for the full control effect; potency is the fitted concentration of half-maximal effect.
SMILES,AMA1 RON2 block,AmpC no deterg,HCV inhibitor,Pf growth 96h,AmpC inh detg,Pf growth 48h
CCC(Nc1ccc(-c2nc(-c3cccnc3)no2)cc1[N+](=O)[O-])c1ccccc1 (stereo not drawn),.,.,.,.,28%,.
Cc1ccc(C)c2[nH]c(=O)c(CN(CCN3CCCC3)C(=O)Nc3ccc(F)cc3)cc12,-2%,97%,?,?,-14%,4.1µM*
O=C(c1ccc(N2CCCCC2)c([N+](=O)[O-])c1)N1CCN(S(=O)(=O)c2ccccc2)CC1,-24%,30%,?,?,-5%,12µM*
CCOc1ccc(NC(=O)Cn2ncc3c2-c2cc(C)ccc2OC3)cc1,.,.,.,.,4%,.
CCOCCCNC(=S)Nc1ccc2nc(N3CCCC3)cc(C)c2c1,-2%,2%,?,-5%,1%,12µM*
Cc1ccnc2c(N3C(=O)C4C5c6ccccc6C(c6ccccc65)C4C3=O)cccc12 (stereo not drawn),-2%,106%,?,5.2µM*,4%,?
COc1ccc(CC(=O)N2CCc3cc(OC)c(OC)cc3C2COc2ccc3c(C)cc(=O)oc3c2)cc1OC (stereo not drawn),.,.,.,.,4%,.
COc1cccc(N2CCN(C(=O)c3cc(-c4ccccc4)nc4c3cnn4C(C)C)CC2)c1,-10%,6%,11µM*,.,.,.
CCOC(=O)Nc1ccc2c(COC(=O)CNS(=O)(=O)c3ccc(NC(C)=O)cc3)cc(=O)oc2c1,-18%,-18%,-23%,42%,-2%,31%
CCOC(=O)NC(NC(=S)Nc1ccc(OC)cc1)C(Cl)(Cl)Cl (stereo not drawn),-8%,-53%,17%,?,?,-18%
COc1cc(NC(=O)CN2C(=O)C(c3ccc(C)cc3)=NC23CCCCCC3)cc(OC)c1,.,.,.,.,18%,.
Cc1ccc(C(=O)N2c3ccccc3OCC2C)cc1 (stereo not drawn),-9%,-9%,-4%,9%,1%,3%
O=C(N/N=C/c1ccc[nH]1)c1ccccc1[N+](=O)[O-],6%,-21%,20%,?,-1%,16%
O=[N+]([O-])c1ccc(C[n+]2c(-c3ccccc3)cc(-c3ccccc3)cc2-c2ccccc2)cc1,-7%,39%,10µM*,0.93µM*,-5%,1.2µM*
O=C(c1ccc(N2CCCCC2)c([N+](=O)[O-])c1)N1CCN(c2ccccn2)CC1,-20%,78%,?,?,4%,-10%
Cc1ccc(CC(=O)N2CCN(c3ccc([N+](=O)[O-])cc3)CC2)cc1,-3%,-11%,?,?,-2%,-20%
COc1ccc(-n2c(=O)c3c4c(sc3n3c(SC(C)C)nnc23)COC(C(C)C)C4)cc1 (stereo not drawn),.,.,.,.,-5%,.
CC(=O)c1cc(-c2ccccc2)n(CC(=O)Nc2ccc(C)cc2C)c1C,.,.,.,.,1%,.
COc1ccc(C2c3c(n(C)c4ccccc34)C(=O)N2CC(=O)Nc2ccccc2F)cc1 (stereo not drawn),.,.,.,.,9%,.
COc1ccccc1CC(=O)N1CCN(c2ccc([N+](=O)[O-])cc2)CC1,-5%,-10%,6.3µM*,77%,-5%,10%
CCOC(=O)c1ccccc1NC(=O)CSc1nnc(COc2ccccc2C)n1C,-11%,79%,?,?,-2%,13µM*
COC(=O)c1ccc(CSc2nc3c(cnn3-c3ccc(Cl)cc3)c(=O)[nH]2)o1,-1%,-26%,5%,6.6µM*,0%,1%
O=C1[C@H]2[C@@H](c3ccc(F)cc3)N3C(=O)N(c4ccc(Br)cc4)C(=O)[C@@]3(Cc3ccccc3)[C@H]2C(=O)N1C1CCCCC1,7%,-4%,2%,3.7µM*,?,3.3µM*
COC(=O)c1cc2oc3ccccc3c2n1CC(=O)Nc1cccc(SC)c1,.,.,.,.,7%,.
CCOCN(C(=O)Cn1c(CO)nc2ccccc21)c1c(C)cccc1CC,16%,81%,-3%,10µM*,-20%,0%
SMILES,AMA1 RON2 block,AmpC no deterg,HCV inhibitor,Pf growth 96h,AmpC inh detg,Pf growth 48h
Cc1ccccc1-n1c(SCc2cccc(F)c2)nc2[nH]ncc2c1=O,38%,-2%,-1%,?,-1%,?
CN(Cc1ccccc1)C(=O)c1cccc(NC(=O)Cc2ccc(NC(=O)C3CCN(C(=O)C4CCC4)CC3)cc2)c1,2%,.,14µM*,.,.,.
CCc1nc(CN2CCN(c3ccc(C(F)(F)F)cn3)CC2)c(C)[nH]1,2%,7%,10µM*,27%,1%,-8%
O=C(CC1CCCC1)Nc1cc(C(F)(F)F)ccc1-n1cncn1,12%,-6%,?,-37%,-1%,?
CCOc1ccc2nc(SCC#N)c(C#N)cc2c1,-1%,-12%,-15%,11%,-2%,92%
Cc1ccc(Nc2nnc(SCc3cc(=O)n4ccsc4n3)s2)c(C)c1,-6%,1%,-29%,4.7µM*,-15%,6.6µM*
COc1cc(Br)c(C2CC(=O)Nc3cc(OC)c(OC)c(OC)c32)cc1OC (stereo not drawn),.,.,.,.,13%,.
Cc1ccc(N(Cc2ccccc2)C(=O)c2cc(S(=O)(=O)N3CCOCC3)ccc2C)cc1,-14%,49%,-3%,?,?,10µM*
CCCCNC(=S)N=Nc1c(O)[nH]c2ccccc12,2%,-33%,0%,9.3µM*,?,?
O=C(c1ccco1)[C@@H]1[C@@H]2C(=O)N(c3ccc(F)cc3)C(=O)[C@@H]2[C@H]2C=Cc3ccccc3N21,-5%,2%,-4%,3.7µM*,-6%,?
COc1cc(F)c(S(=O)(=O)Nc2c(C)n(C)n(-c3ccccc3)c2=O)cc1OC,.,.,.,.,6%,.
Cc1cccc(-c2nc(CS(=O)CC(=O)N3CCN(C)CC3)c(C)o2)c1 (stereo not drawn),-19%,-4%,5%,7.4µM*,?,.
CC(C)Cn1c(=O)c2sccc2n2c(CCCC(=O)NCc3ccccc3Cl)nnc12,.,.,.,.,13%,.
COc1ccc(-c2nc3ccc(C(=O)NCC(OC)OC)cc3nc2-c2ccc(OC)cc2)cc1,14%,192%,?,32%,-6%,?
Cc1ccc(CNC(=O)c2nn(-c3ccc(Cl)cc3)nc2CO)cc1,.,.,.,.,20%,.
Cc1ccc(C(C)C)c(OCC(=O)Nc2ccc3c(c2)nc(CN2CCCC2)n3C)c1,14%,162%,?,13µM*,-10%,.
Cc1ccc(-c2nn(Cc3ccccc3)cc2C(=O)N2CCN(c3ccccn3)CC2)cc1,0%,73%,-14%,?,2%,13µM*
COc1ccc(-c2cc(C(=O)N3CCc4ccccc4C3)no2)cc1,4%,-14%,-19%,?,4%,12%
CC1COc2ccccc2N1C(=O)c1ccc(Cl)cc1 (stereo not drawn),-5%,-11%,1%,32%,5%,8%
COc1cc(/C=C/C(=O)Nc2ccc(C)cc2)cc(OC)c1OC,11%,18%,?,?,-5%,-7%
COc1ccc(C([O-])=Nc2ccc[n+](-c3nc4ccccc4nc3NS(=O)(=O)c3ccccc3)c2)cc1,.,83%,.,13µM*,-3%,2.6µM*
Cc1cccc(C(=O)NCc2nnc(SCC(=O)Nc3ccccc3F)n2-c2ccccc2)c1,.,.,.,.,18%,.
